Measured values as given in the supplement of paper PMC10849652.
Targets with a hit are over-represented here; the source holds about 7,900 in all. About 0.6% of all pairs of compound and target were hits.

compound: CC(C)(O)CC(=O)NCCn1ccc2ncnc(Nc3ccc(Oc4cccc(C(F)(F)F)c4)c(Cl)c3)c21; test: log2 fold change, soluble protein after heating vs DMSO (PISA); higher = thermal stabilisation; K562 cells, 10 uM, 30 min; active = over 0.2 and 3.5 SD of the protein, either way, in both replicates (recomputed)
Method in brief: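 Aliquots of K562 cells (2×10^6 cells/mL) treated with 10 μM compound for 30 min were heated for 3 min over 48°C-58°C. After pooling and extraction in PBS with 0.5% NP-40 at 4°C, soluble protein from a 21,000xg, 90 min spin was quantified by TMTpro 16plex LC-MS/MS with channel sums equalised. Thermal stability is expressed against control samples, from duplicates, as a log2 fold change.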

Sequence of UniProt Q9Y5K5 (Q9Y5K5 whole entry, looked up): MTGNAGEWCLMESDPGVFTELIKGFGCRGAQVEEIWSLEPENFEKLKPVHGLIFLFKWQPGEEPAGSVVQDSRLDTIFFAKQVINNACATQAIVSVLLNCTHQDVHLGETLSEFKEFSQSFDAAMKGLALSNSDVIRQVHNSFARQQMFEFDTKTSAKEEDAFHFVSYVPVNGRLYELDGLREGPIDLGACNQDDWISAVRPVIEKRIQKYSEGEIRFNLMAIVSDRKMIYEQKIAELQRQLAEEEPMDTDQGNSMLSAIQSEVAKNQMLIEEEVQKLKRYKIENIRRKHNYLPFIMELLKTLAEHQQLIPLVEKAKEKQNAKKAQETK
Sequence of UniProt Q8NCE0 (Q8NCE0 whole entry, looked up): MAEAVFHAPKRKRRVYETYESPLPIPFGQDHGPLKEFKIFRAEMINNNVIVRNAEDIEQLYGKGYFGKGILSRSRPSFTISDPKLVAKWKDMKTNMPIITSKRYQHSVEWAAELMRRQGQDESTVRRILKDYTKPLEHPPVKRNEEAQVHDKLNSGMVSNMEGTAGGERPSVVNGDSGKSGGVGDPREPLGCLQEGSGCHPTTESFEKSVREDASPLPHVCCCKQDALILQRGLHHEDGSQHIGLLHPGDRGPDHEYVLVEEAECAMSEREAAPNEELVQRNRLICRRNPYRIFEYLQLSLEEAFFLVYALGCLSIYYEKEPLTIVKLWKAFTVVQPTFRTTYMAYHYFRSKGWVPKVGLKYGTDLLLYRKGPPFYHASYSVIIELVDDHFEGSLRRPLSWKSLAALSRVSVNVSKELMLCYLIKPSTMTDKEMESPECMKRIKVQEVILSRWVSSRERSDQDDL
Sequence of UniProt Q96AX1 (Q96AX1 whole entry, looked up): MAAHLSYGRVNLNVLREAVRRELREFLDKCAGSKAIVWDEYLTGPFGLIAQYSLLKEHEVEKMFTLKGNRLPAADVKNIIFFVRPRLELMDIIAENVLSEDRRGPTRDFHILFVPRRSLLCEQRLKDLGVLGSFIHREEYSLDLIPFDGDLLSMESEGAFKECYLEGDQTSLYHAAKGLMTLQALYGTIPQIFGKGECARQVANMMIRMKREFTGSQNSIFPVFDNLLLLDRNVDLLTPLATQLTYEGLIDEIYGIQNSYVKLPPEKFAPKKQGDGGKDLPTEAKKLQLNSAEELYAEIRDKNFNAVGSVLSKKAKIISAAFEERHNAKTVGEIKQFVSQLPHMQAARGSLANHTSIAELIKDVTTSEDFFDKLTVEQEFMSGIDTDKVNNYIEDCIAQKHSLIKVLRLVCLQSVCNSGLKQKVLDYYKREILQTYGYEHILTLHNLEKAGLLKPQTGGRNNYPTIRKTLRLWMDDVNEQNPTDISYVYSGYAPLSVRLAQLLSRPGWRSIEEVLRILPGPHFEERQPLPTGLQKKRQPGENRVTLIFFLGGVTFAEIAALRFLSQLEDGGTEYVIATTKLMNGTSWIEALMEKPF
Sequence of UniProt Q9NUM4 (Q9NUM4 whole entry, looked up): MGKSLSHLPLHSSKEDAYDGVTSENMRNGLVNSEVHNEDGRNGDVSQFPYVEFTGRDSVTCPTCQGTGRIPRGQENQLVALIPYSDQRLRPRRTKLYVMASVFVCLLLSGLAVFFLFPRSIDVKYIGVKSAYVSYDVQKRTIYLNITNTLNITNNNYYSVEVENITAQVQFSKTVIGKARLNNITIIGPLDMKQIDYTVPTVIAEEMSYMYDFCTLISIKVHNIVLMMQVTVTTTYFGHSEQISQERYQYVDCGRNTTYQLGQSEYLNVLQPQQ
Sequence of UniProt Q5U3C3 (Q5U3C3 whole entry, looked up): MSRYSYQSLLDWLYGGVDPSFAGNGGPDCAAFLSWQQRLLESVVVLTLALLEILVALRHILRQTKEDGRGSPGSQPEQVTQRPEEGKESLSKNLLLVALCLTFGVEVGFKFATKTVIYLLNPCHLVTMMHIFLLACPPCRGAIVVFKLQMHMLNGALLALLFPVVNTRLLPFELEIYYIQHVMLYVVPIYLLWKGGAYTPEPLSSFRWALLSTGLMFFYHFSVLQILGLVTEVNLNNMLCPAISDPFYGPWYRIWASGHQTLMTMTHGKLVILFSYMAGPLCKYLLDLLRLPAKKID
Sequence of UniProt Q9Y4E8 (Q9Y4E8 whole entry, looked up): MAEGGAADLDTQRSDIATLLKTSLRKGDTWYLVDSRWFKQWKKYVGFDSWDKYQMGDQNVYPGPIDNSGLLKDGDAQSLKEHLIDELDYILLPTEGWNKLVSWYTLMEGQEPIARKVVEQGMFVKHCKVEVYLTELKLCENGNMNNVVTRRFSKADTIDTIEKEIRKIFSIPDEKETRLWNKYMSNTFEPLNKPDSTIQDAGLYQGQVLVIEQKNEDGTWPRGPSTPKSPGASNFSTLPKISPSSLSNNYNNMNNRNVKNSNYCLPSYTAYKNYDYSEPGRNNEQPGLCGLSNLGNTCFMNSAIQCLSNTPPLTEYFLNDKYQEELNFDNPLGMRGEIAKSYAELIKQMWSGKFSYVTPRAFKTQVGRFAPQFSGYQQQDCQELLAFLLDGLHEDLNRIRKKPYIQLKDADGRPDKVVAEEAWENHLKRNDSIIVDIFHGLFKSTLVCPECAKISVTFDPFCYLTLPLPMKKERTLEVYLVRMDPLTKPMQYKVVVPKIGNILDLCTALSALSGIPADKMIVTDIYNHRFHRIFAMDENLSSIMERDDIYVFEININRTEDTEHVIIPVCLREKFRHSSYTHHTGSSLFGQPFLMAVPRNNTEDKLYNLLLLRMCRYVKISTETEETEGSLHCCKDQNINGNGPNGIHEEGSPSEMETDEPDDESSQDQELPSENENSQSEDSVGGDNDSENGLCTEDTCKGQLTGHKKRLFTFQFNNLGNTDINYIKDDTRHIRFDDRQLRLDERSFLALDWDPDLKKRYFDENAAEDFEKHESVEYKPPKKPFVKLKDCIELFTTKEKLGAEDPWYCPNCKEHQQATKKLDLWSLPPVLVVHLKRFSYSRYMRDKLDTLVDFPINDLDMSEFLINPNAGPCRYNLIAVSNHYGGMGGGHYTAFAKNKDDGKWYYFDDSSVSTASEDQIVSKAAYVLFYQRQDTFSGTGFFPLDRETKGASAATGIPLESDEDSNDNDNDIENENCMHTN
Sequence of UniProt Q9NQZ2 (Q9NQZ2 whole entry, looked up): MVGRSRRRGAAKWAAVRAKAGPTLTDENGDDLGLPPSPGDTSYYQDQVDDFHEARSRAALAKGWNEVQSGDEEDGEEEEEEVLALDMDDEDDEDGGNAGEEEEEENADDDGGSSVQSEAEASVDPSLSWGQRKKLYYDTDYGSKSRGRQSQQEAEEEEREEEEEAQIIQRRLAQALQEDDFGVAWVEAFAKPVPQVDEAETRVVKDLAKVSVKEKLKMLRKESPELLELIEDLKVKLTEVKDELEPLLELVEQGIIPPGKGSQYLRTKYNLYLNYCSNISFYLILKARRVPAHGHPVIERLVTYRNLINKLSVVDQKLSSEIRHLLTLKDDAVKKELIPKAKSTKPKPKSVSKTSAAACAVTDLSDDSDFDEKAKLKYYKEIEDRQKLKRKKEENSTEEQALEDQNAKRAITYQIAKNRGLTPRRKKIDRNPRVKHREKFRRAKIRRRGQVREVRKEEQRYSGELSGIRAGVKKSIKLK
Sequence of UniProt Q6PID6 (Q6PID6 whole entry, looked up): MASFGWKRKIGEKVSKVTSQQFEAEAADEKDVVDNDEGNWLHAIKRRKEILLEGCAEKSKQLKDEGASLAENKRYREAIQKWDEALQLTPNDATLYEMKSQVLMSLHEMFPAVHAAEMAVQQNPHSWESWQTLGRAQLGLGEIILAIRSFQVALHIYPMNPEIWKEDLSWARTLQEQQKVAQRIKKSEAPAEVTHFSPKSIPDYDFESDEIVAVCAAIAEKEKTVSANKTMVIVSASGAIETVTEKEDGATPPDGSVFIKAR
Sequence of UniProt Q9H267 (Q9H267 whole entry, looked up): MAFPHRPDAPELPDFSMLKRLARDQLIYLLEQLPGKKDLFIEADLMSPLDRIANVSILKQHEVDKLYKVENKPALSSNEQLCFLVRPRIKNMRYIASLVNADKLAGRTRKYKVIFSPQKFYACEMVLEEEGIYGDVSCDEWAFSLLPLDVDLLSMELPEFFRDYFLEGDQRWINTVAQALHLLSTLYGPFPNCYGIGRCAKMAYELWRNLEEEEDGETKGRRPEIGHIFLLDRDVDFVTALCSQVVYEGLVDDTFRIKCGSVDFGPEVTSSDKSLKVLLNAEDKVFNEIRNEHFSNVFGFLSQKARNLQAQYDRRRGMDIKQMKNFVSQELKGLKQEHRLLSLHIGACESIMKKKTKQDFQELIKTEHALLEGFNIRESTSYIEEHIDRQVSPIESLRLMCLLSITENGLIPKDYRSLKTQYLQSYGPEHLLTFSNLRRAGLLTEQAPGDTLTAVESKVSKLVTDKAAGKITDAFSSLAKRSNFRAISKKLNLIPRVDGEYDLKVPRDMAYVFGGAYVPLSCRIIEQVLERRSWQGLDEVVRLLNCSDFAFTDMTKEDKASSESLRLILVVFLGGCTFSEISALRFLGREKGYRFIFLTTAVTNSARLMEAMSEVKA
Sequence of UniProt Q5BJH2 (Q5BJH2 whole entry, looked up): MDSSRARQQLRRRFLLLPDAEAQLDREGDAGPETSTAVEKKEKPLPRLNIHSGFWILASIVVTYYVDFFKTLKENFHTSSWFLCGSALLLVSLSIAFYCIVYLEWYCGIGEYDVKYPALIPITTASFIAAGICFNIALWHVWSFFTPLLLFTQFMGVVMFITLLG
Sequence of UniProt Q9UBK9 (Q9UBK9 whole entry, looked up): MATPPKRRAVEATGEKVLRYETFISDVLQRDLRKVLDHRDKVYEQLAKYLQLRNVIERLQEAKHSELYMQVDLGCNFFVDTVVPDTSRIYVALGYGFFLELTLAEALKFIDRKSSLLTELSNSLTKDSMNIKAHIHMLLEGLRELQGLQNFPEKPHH
Sequence of UniProt Q92890 (Q92890 whole entry, looked up): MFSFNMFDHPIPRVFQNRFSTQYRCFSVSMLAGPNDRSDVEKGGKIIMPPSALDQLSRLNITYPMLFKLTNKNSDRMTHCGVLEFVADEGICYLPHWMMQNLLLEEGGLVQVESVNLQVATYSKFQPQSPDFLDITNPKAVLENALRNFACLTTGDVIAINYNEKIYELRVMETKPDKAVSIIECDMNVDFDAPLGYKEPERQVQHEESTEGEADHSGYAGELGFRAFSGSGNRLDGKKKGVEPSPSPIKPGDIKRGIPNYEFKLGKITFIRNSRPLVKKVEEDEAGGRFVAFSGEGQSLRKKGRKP

log2 fold change, inactive:
UXT isoform 2 (UniProt Q9UBK9) -0.005
TMEM128 (UniProt Q5BJH2) -0.051
VWA3B isoform 6 (UniProt Q502W6) 0
TMEM164 (UniProt Q5U3C3) -0.025
TXN2 (UniProt Q99757) 0.079
WDR37 isoform 2 (UniProt Q9Y2I8) -0.118
UBA52 (UniProt P62987) 0.107
USP15 (UniProt Q9Y4E8) -0.067
UTP3 (UniProt Q9NQZ2) 0.062
TTC33 (UniProt Q6PID6) -0.023
WDR75 (UniProt Q8IWA0) 0.012
UFD1 isoform 1 (UniProt Q92890) -0.04
TMEM189-UBE2V1 (UniProt I3L0A0) -0.024
TSEN2 (UniProt Q8NCE0) -0.127
UCHL5 isoform 3 (UniProt Q9Y5K5) -0.357
TMEM184C (UniProt Q9NVA4) 0.088
TMEM106B (UniProt Q9NUM4) 0.043
UBE4A isoform 2 (UniProt Q14139) -0.032
UCHL5 (UniProt Q9Y5K5) -0.028
VPS33B (UniProt Q9H267) -0.107
VPS33A (UniProt Q96AX1) -0.065
VPS18 (UniProt Q9P253) -0.024
